LYPLA2 inh: LYPLA2 (human) inhibition in PME1 counter-screen; O95372; recombinant LYPLA2, FP-Rh probe fluorescence polarization; inhibition, % at 5.9 µM; hit rate 0.38% among 320,000; AID 2177;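 active = inhibition above the screen-wide mean plus 3 SD, limit set per campaign, cut at about 26% in these data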;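 note: 0% = LYPLA2 with DMSO and 100% = wells lacking LYPLA2 enzyme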
Target sequence (O95372 whole entry, looked up): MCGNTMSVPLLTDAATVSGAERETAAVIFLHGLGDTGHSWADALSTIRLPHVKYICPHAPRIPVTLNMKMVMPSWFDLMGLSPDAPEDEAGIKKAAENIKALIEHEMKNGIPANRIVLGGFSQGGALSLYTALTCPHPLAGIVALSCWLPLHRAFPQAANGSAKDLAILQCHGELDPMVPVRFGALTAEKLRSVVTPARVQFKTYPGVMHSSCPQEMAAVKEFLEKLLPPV
PP5 primary: PP5 (human) phosphatase inhibition | P53041 | purified PP5c, OMFP substrate fluorescence | inhibition, % at 6.7 µM | hit rate 0.18% among 320,000;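 active = inhibition above the campaign's mean inhibition across all tested compounds plus 3 SD, cut at about 9.5% in these data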;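 note: 0% = DMSO only and 100% = 100 µM cantharidin control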
LYPLA1 inh: blocks human lysophospholipase 1, a PME1 counter-screen; O75608; recombinant LYPLA1, FP-Rh probe fluorescence polarization; inhibition, % at 5.9 µM; hit rate 0.16% among 320,000; AID 2174;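 active = inhibition above the mean of all tested compounds plus 3 SD, set per campaign, cut at about 14% in these data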;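 note: inhibitors block serine hydrolase probe labeling of LYPLA1 so polarization falls; 0% = enzyme with DMSO and 100% = wells lacking LYPLA1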
PME-1 inh: blocks human protein phosphatase methylesterase 1; AID 2130; inhibition, % at 5.9 µM; hit rate 0.53% among 320,000; recombinant PME-1, FP-Rh probe fluorescence polarization; Q9Y570;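 active = inhibition above the campaign mean of all compounds plus 3 SD, cut at about 26% in these data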;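 note: competitive labeling of PME-1 active site by serine hydrolase directed probe; 0% = PME-1 with DMSO and 100% = wells lacking PME-1 enzyme; inhibitors block probe labeling so polarization falls and inhibition rises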
Fam108B counter: counter-screen for RBBP9 inhibitors: inhibitors of mouse Fam108B; recombinant Fam108B, FP-Rh probe fluorescence polarization; inhibition, % at 9.51 µM; hit rate 0.33% among 300,000;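 active = inhibition above the screen mean inhibition plus 3 SD, computed separately per campaign, cut at about 18% in these data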;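 note: inhibitors lower polarization as less probe binds the enzyme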
PP1 inh: PP1-alpha (human) inhibition in PP5 counter-screen | purified PP1alpha, OMFP fluorescence | P62136 | inhibition, % at 6.7 µM | hit rate 0.9% among 320,000;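 active = inhibition above the mean inhibition of all tested compounds plus 3 SD, computed separately for each screening campaign, cut at about 15% in these data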
Target sequence (P62136 whole entry, looked up): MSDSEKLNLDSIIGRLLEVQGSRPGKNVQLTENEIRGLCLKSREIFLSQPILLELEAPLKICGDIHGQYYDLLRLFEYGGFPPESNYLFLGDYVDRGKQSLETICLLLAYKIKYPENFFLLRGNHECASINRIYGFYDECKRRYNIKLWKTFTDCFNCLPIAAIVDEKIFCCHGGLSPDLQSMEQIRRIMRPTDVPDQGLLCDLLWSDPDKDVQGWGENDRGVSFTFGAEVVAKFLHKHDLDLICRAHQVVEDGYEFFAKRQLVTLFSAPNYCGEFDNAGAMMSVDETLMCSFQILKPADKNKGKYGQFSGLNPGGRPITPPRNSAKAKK
PP1 confirm: human PP1 phosphatase inhibition, confirmation. purified PP1alpha, OMFP substrate fluorescence. hit rate 52% among 1,900. inhibition, % at 6.7 µM. shares compounds with PP1 inh;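 active = mean PP1 inhibition above a set limit taken from the earlier primary screen, cut at about 15% in these data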
PP5 inh counter: inhibits human PP5 phosphatase in PP1 counter-screen | shares compounds with PP1 inh | hit rate 4% among 1,900 | purified PP5c, OMFP fluorescence | inhibition, % at 6.7 µM;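 active = mean PP5 inhibition over triplicate wells above about 9.5% taken from the earlier PP1 screen, limit read from the data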
* hit, by the source's call; / = no result given. In the library only some 1.8% were active in any assay of this set; here they are far more common.

SMILES | LYPLA2 inh | PP5 primary | LYPLA1 inh | PME-1 inh | Fam108B counter | PP1 inh | PP1 confirm | PP5 inh counter
COc1ccc(Cn2c(SCc3ccc(C)cc3)nc3cc(OC)c(OC)cc3c2=N)cc1Cl | 0 | 6 | -3 | 5 | 2 | 21* | 5 | 2
COc1cc(-c2nc3cnccn3c2NC(C)(C)CC(C)(C)C)ccc1O | 11 | 1 | 5 | 4 | 4 | 6 | / | /
COc1cccc(C2C3=C(N=c4s/c(=C\c5ccc(OCC(=O)O)cc5)c(=O)n42)c2ccccc2CC3)c1 (stereo unspecified) | -24 | 2 | -18 | -24 | -32 | 23* | 7 | -2
N#CC1(NC(=O)CSc2nnc(Nc3ccccc3F)s2)CCCC1 | 2 | 1 | 1 | 5 | / | 0 | / | /
CC(OC(=O)c1ccc(NC(=O)CC#N)cc1)C(=O)Nc1ccc(Oc2ccccc2)cc1 (stereo unspecified) | -50 | 0 | -27 | -52 | -52 | 20* | 8 | -6
CCCCCCCCCCOC(=O)Cn1c(COc2ccc(OC)cc2)[n+](C)c2ccccc21 | 4 | 4 | 1 | -2 | -4 | 35* | 2 | -1
CCCCN(C)S(=O)(=O)c1ccc(C(=O)Nc2nnc(-c3cccs3)o2)cc1 | 1 | 5 | 2 | 4 | 6 | 33* | 20* | 0
Cc1nn(-c2ccccn2)c2c1C(c1ccccc1Cl)C1=C(N2)c2ccccc2C1=O (stereo unspecified) | 1 | -1 | -2 | 7 | 8 | 4 | / | /
CC1=NNC(=O)/C1=C\c1cn(-c2ccccc2)nc1-c1cccs1 | -1 | 3 | -1 | 0 | 4 | 19* | 10 | 0
O=C1CC(=O)N(Cc2ccco2)C(=O)N1 | -1 | 2 | 2 | -6 | 7 | 58* | 1 | 1
O=C(O)c1ccc(N=Nc2c(O)ccc3ncccc23)cc1 | -1 | 4 | -4 | -10 | 17 | 21* | 14 | 0
COc1cccc(CN2C(=O)C3CCCN3c3ccc(S(=O)(=O)N4CCOCC4)cc32)c1 (stereo unspecified) | -24 | 2 | -13 | -21 | -15 | 26* | 25* | 0
CCCCN(CC)S(=O)(=O)c1ccc(C(=O)Nc2nnc(COC)o2)cc1 | 2 | 4 | 3 | -3 | 2 | 19* | 6 | -1
CCOC(=O)c1cnc2cc(-c3ccc(Br)cc3)nn2c1C | 9 | 1 | 0 | 4 | -2 | -4 | / | /
C=CCn1c(O)c(C2=c3ccccc3=NC2=O)s/c1=N/c1nccs1 | -3 | 1 | -2 | 2 | 2 | 23* | 24* | 1
COc1ccc(N(CC(=O)NC2CCCCC2)C(=O)c2ccc(C)s2)c(OC)c1 | 1 | 0 | -1 | -1 | -5 | 3 | / | /
CCOC(=O)c1ccc(NS(=O)(=O)c2ccc(Cl)nc2)cc1 | 2 | -3 | -1 | -3 | 2 | -54 | 2 | 2
COc1ccccc1NS(=O)(=O)c1ccc(C(=O)N2CCN(c3ccccc3)CC2)cc1 | 13 | 1 | 3 | 14 | / | -4 | / | /
Cc1cccc(NC(=S)NNc2cccc(Cl)c2)c1 | 4 | 3 | -2 | 2 | 0 | 3 | / | /
O=C(NCC1CCCC(CNC(=O)Nc2ccc(Cl)cn2)C1)Nc1ccc(Cl)cn1 (stereo unspecified) | -3 | 6 | -4 | -11 | -7 | 19* | 13 | 5
COc1cccc(C(CNC(=O)C(c2ccccc2)c2ccccc2)N(C)C)c1 (stereo unspecified) | -2 | 2 | -2 | 2 | -3 | -2 | / | /
CC1=NN(c2nc3ccccc3[nH]2)C(=O)/C1=C/N(C)C | 1 | 2 | 0 | 8 | -2 | 23* | -3 | -1
CCOc1ccccc1NC(=O)CN1CCN(Cc2ccccc2)CC1 | -2 | -1 | -3 | -5 | -1 | -3 | / | /
CC1CCC2(CC1)NC(=O)N(CC(=O)Nc1ccc(F)cc1)C2=O (stereo unspecified) | 4 | 2 | 2 | -3 | / | -3 | / | /
O=P(O)(O)CP(=O)(O)O | 0 | 5 | -2 | -3 | -4 | 25* | 38* | 5
SMILES | LYPLA2 inh | PP5 primary | LYPLA1 inh | PME-1 inh | Fam108B counter | PP1 inh | PP1 confirm | PP5 inh counter
C=CCOC(=O)C1=C(C)NC(SCC(=O)Nc2ccc(C)c(Cl)c2)=C(C#N)C1c1ccco1 (stereo unspecified) | -4 | 1 | -3 | -5 | -2 | 19* | 7 | 2
Cc1ccc(Cl)c(NC(=O)CSc2n[nH]c(=O)n2C2CC2)c1Cl | 1 | 1 | -3 | 0 | / | 4 | / | /
CCOC(=O)c1c(CSc2ccc(CC)cc2)oc2ccc(O)c(CN(C)C)c12 | 2 | 1 | 0 | -7 | 11 | 18* | -4 | -4
Cc1ccc(S(=O)(=O)N2CCN(C(=O)CSc3ncn[nH]3)CC2)c(C)c1 | -3 | 0 | 2 | -6 | 2 | -2 | / | /
O=C(Nc1nc(-c2ccccn2)cs1)c1ccc(Br)s1 | -3 | 4 | -12 | -6 | -23 | 31* | 17* | -2
O=C(CSc1nc2ccccc2c(=O)n1Cc1ccccc1)Nc1ccc(Br)cc1C(=O)O | -16 | 3 | -12 | -11 | -13 | 20* | 15* | 4
COc1ccc(Cn2c(SCc3cc(C)ccc3C)nc3cc(OC)c(OC)cc3c2=N)cc1 | -1 | 5 | -3 | -1 | -3 | 23* | 6 | 3
COc1ccc(/C=C/C(=O)NCC(c2ccc(F)cc2)N2CCOCC2)cc1OC (stereo unspecified) | 5 | 3 | 5 | 1 | 2 | -2 | / | /
COc1cc(C(c2c(C(=O)O)[nH]c3ccccc23)c2c(C(=O)O)[nH]c3ccccc23)ccc1OCc1ccccc1 | 0 | 5 | -1 | -2 | -3 | 19* | 15* | -2
CCOC(=O)c1c(N2C(=O)Nc3cc(Cl)c(Cl)cc3N2O)sc2c1CCCCC2 | -8 | 3 | -5 | 9 | 10 | 19* | 17* | 0
c1ccc(-c2n[nH]c(-c3ccccn3)n2)nc1 | -1 | 2 | -2 | -4 | 3 | 27* | 23* | -6
CCOc1cc2c(cc1OCC)C(c1ccc(OC)c(OC)c1)N(c1ccc(C(=O)O)cc1)C(=O)C2 (stereo unspecified) | -4 | 0 | 0 | 0 | -1 | 3 | / | /
Cc1ccc(S(=O)(=O)N/N=C\c2ccc3c(c2)OCO3)c(C)c1 | 2 | 0 | 3 | 1 | 0 | -3 | / | /
COc1ccc(-c2ccc(N)cn2)cn1 | 4 | 0 | 0 | 3 | / | -4 | / | /
COc1ccc(CNC(=O)c2cc(-c3cccs3)on2)cc1 | -1 | 1 | -2 | -3 | -2 | 5 | / | /

Bioassay records (PubChem)
